Compounds without any hit were thinned out: in the full panel of roughly 83,000, 20% have a hit.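 Each cell line was grown in a 96-well plate and treated with one concentration of compound for 48 hours. Values below 10 were considered active.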 Unmarked numbers belong to inactive results. Active and inactive are the calls of the source.
How the values were obtained:
Experiment in all cases: NCI-60 one-dose screen, 48 h (100 = growth as untreated, 0 = no growth, -100 = all killed)
Details in all cases: 10 µM unless noted
NCI-H23 lung = test system: NCI-H23 lung
NCI-H226 lung = test system: NCI-H226 lung
NCI-H322M lung = test system: NCI-H322M lung
HOP-62 NSCLC = test system: HOP-62 NSCLC
NCI-H460 lung = test system: NCI-H460 lung
HOP-92 NSCLC = test system: HOP-92 NSCLC
NCI-H522 lung = test system: NCI-H522 lung
A549/ATCC NSCLC = test system: A549/ATCC NSCLC
786-0 renal = test system: 786-0 renal
COLO 205 colon = test system: COLO 205 colon
DU-145 prostate = test system: DU-145 prostate
K-562 leukemia = test system: K-562 leukemia
MALME-3M melanoma = test system: MALME-3M melanoma
MDA-MB-231 breast = test system: MDA-MB-231 breast
RXF 393 renal = test system: RXF 393 renal
SF-268 CNS = test system: SF-268 CNS
SF-295 CNS = test system: SF-295 CNS
SF-539 CNS = test system: SF-539 CNS
UACC-257 melanoma = test system: UACC-257 melanoma
M14 melanoma = test system: M14 melanoma

| Compound | growth (NCI-H23 lung) | growth (NCI-H226 lung) | growth (NCI-H322M lung) | growth (HOP-62 NSCLC) | growth (NCI-H460 lung) | growth (HOP-92 NSCLC) | growth (NCI-H522 lung) | growth (A549/ATCC NSCLC) | growth (786-0 renal) | growth (COLO 205 colon) | growth (DU-145 prostate) | growth (K-562 leukemia) | growth (MALME-3M melanoma) | growth (MDA-MB-231 breast) | growth (RXF 393 renal) | growth (SF-268 CNS) | growth (SF-295 CNS) | growth (SF-539 CNS) | growth (UACC-257 melanoma) | growth (M14 melanoma) |
| --- | --- | --- | --- | --- | --- | --- | --- | --- | --- | --- | --- | --- | --- | --- | --- | --- | --- | --- | --- | --- |
| Cc1ccsc1[C@H]1c2[nH]c3ccccc3c2C[C@H]2C(=O)N(CCCCCCC(=O)NO)CC(=O)N12 | 89.6% | 97.3% | 81.1% | 101% | 78.4% | 92.6% | 58.8% | 99.3% | 99.1% | 96.5% | 90.6% | 58.2% | 25.6% | 96.8% | 85.9% | 105% | 95.1% | 77.9% | 76% | 86.4% |
| CCCCCN1C(=O)/C(=c2\sc3n(c2=O)C2C(NN=3)N(CC)C(=O)N2CC)c2cccc(C)c21 (stereo not given) | 70% | 42.4% | 82.7% | 44.2% | 30.9% | 70.2% | 30.4% | 68.6% | 76% | 38.7% | 76.6% | 16.2% | 51.6% | 62.4% | 15.1% | 56.9% | 45% | 23.8% | 79.8% | 51.4% |
| CCCCCCOC(=O)c1cc(-c2ccc(F)cc2)nc2ccccc12 | 90.3% | 91.2% | 94.9% | 94.4% | 103% | 65.9% | 82.8% | 101% | 107% | 107% | 105% | 101% | 97.1% | 85.6% | 96.8% | 96.1% | 98% | 99.9% | 99.1% | 96.9% |
| CNc1sc(S(=O)(=O)NC)nc1S(=O)(=O)c1ccc(C)cc1 | 102% | 92.5% | 96.4% | 99.4% | 109% | 84.9% | 94.5% | 98.8% | 99.4% | 112% | 107% | 97.5% | 110% | 101% | 108% | 103% | 93.6% | 98.6% | 100% | 101% |
| Cc1cc2nc3c4cc(C#N)ccc4n(CCN(C)C)c3nc2cc1C | -35% (active) | -21.5% (active) | -0.486% (active) | 4.29% (active) | -42.3% (active) | -19.1% (active) | -52.1% (active) | -67.2% (active) | 6.69% (active) | -82.7% (active) | 5.75% (active) | 3.51% (active) | -68% (active) | 8.68% (active) | -62.1% (active) | -7.74% (active) | -4.33% (active) | -15.2% (active) | -25.5% (active) | -83.3% (active) |
| CN1CCN(Cc2ccc(NC(=O)c3cncc(C#Cc4cnc5ccc(OC6CCOCC6)nn45)c3)cc2C(F)(F)F)CC1 | -58.7% (active) | -58.4% (active) | -44.7% (active) | -77.4% (active) | -77.9% (active) | -31.8% (active) | -75.5% (active) | -77.3% (active) | -89.1% (active) | -82.8% (active) | -89.5% (active) | -0.118% (active) | -87.5% (active) | -59.9% (active) | -80.9% (active) | -58.4% (active) | -97% (active) | -92.8% (active) | -72.3% (active) | -91.2% (active) |
| O=C(Nc1cc(C(F)(F)F)cc(C(F)(F)F)c1)Nc1ccc2oc(=O)ccc2c1 | -0.22% (active) | 18.8% | 13.4% | 23.9% | 6.36% (active) | -26.2% (active) | -13.5% (active) | 15.2% | 10.6% | -12.3% (active) | 18.3% | 13.7% | -26.4% (active) | -9.24% (active) | 39.7% | 21.1% | 0.342% (active) | 21.4% | 1.17% (active) | 18.1% |
